Data reported in PubChem BioAssay (EPA / NIEHS).
Active and inactive are the calls of the source. The calls were made as follows: active = hit-call score of the fitted dose curve at least 0.9, where 1 is the maximum; inactive = score below 0.9.

What was measured:
Settings in all cases: mRNA level, 48 h; actives raise or lower the signal
CYP4A11 (gene 1579) = test: LTEA_HepaRG_CYP4A11: Life Technologies and Expression Analysis (LTEA) Assay for CYP4A11 using HepaRG (AID 2283486)
Method in brief: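 HepaRG, 48 h chem exposure, 8 conc (100 uM top, half-log), 0.5% DMSO vehicle; qRT-PCR readout, housekeeping-gene normalized; bidirectional curve fit vs DMSO baseline.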

[1] = read-out: Cytochrome P450 3A4 (Homo sapiens) (UniProt P08684); test: LTEA_HepaRG_CYP3A4: Life Technologies and Expression Analysis (LTEA) Assay for CYP3A4 using HepaRG (AID 2283487)
Method in brief: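 Differentiated HepaRG cells in serum-free induction medium exposed in duplicate for 48 h to 8 half-log concentrations up to 100 uM in 0.5% DMSO. CYP3A4 mRNA measured by qRT-PCR normalized to ACTB, GAPDH and POLR2A; bidirectional fit versus DMSO.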

[2] = read-out: DNA damage-inducible transcript 3 (DDIT3), DDIT3 (gene 1649); test: LTEA_HepaRG_DDIT3: Life Technologies and Expression Analysis (LTEA) Assay for DNA damage-inducible transcript 3 (DDIT3) using HepaRG (AID 2283488)
Method in brief: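 Differentiated human HepaRG cells in serum-free induction medium were exposed in duplicate for 48 h to 8 concentrations (top 100 uM, half-log steps, 0.5% DMSO). DDIT3 mRNA measured by TaqMan qRT-PCR, normalized to ACTB/GAPDH/POLR2A; bidirectional fit versus DMSO.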

[3] = read-out: Pro-epidermal growth factor (Homo sapiens) (UniProt P01133); test: LTEA_HepaRG_EGF: Life Technologies and Expression Analysis (LTEA) Assay for Epidermal growth factor (EGF) using HepaRG (AID 2283489)
Method in brief: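 HepaRG, 48 h dosing, 100 uM top, half-log x8, 0.5% DMSO. Readout: TaqMan qRT-PCR (Fluidigm array), housekeeping-normalized. Gain or loss of signal fit vs DMSO.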

[4] = read-out: Early growth response protein 1 (EGR1) transcription factor, EGR1 (gene 1958); test: LTEA_HepaRG_EGR1: Life Technologies and Expression Analysis (LTEA) Assay for Early growth response protein 1 (EGR1) transcription factor using HepaRG (AID 2283490)
Method in brief: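 Differentiated HepaRG cells in serum-free induction medium exposed 48 hours, duplicate, to 8 half-log concentrations up to 100 uM in 0.5% DMSO. EGR1 mRNA measured by TaqMan qRT-PCR, normalized to ACTB, GAPDH, POLR2A; bidirectional fit versus DMSO.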

[5] = read-out: Ezrin (EZR), EZR (gene 7430); test: LTEA_HepaRG_EZR: Life Technologies and Expression Analysis (LTEA) Assay for Ezrin (EZR) using HepaRG (AID 2283491)
Method in brief: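 Differentiated human HepaRG cells, 48 h after plating, were exposed in serum-free induction medium for 48 hours to eight half-log concentrations up to 100 uM in 0.5% DMSO. EZR mRNA was measured by TaqMan qRT-PCR, normalized to ACTB, GAPDH and POLR2A, and fitted bidirectionally against DMSO.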

[6] = read-out: Cytochrome P450 3A7 (Homo sapiens) (UniProt P24462); test: LTEA_HepaRG_CYP3A7: Life Technologies and Expression Analysis (LTEA) Assay for CYP3A7 using HepaRG (AID 2283492)
Method in brief: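 Human HepaRG liver cells, 48 h post-plating, switched to serum-free induction medium and exposed in duplicate for 48 h. Dosing: 100 uM top, half-log dilutions, 8 points, 0.5% DMSO vehicle. Read-out: CYP3A7 mRNA, gain or loss fitted against DMSO baseline.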

CYP3A5 (gene 1577) = test: LTEA_HepaRG_CYP3A5: Life Technologies and Expression Analysis (LTEA) Assay for CYP3A5 using HepaRG (AID 2283493)
Method in brief: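 Differentiated HepaRG cells in serum-free induction medium were dosed 48 h with test chemicals (8-point half-log series, top 100 uM, 0.5% DMSO, duplicate). CYP3A5 mRNA measured by qRT-PCR, normalized to ACTB, GAPDH, POLR2A; bidirectional fit versus DMSO.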

[7] = read-out: Fatty Acid-Binding Protein 1 (FABP1), FABP1 (gene 2168); test: LTEA_HepaRG_FABP1: Life Technologies and Expression Analysis (LTEA) Assay for Fatty Acid-Binding Protein 1 (FABP1) using HepaRG (AID 2283494)
Method in brief: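 Differentiated human HepaRG cells exposed 48 h in serum-free induction medium to eight half-log concentrations up to 100 uM (0.5% DMSO), duplicate. FABP1 mRNA by qRT-PCR, normalised to ACTB, GAPDH, POLR2A; bidirectional fitting against DMSO.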

[8] = read-out: Cytochrome P450 4A22 (Homo sapiens) (UniProt Q5TCH4); test: LTEA_HepaRG_CYP4A22: Life Technologies and Expression Analysis (LTEA) Assay for Cytochrome P450 4A22 (CYP4A22) using HepaRG (AID 2283495)
Method in brief: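 Readout is CYP4A22 transcript induction or loss, quantified by qRT-PCR and normalized to ACTB, GAPDH and POLR2A. Human HepaRG cells receive test chemicals for 48 h at eight half-log concentrations from 100 uM in 0.5% DMSO.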

[9] = read-out: Cytochrome P450 7A1 (Homo sapiens) (UniProt P22680); test: LTEA_HepaRG_CYP7A1: Life Technologies and Expression Analysis (LTEA) Assay for Cytochrome P450 7A1 (CYP7A1) using HepaRG (AID 2283496)
Method in brief: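 Gene expression endpoint in human HepaRG liver cells treated for 48 h with test chemicals (up to 100 uM, 0.5% DMSO). Values come from bidirectional concentration-response fitting versus DMSO.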

[10] = read-out: Glutathione S-Transferase (GSTA2), GSTA2 (gene 2939); test: LTEA_HepaRG_GSTA2: Life Technologies and Expression Analysis (LTEA) Assay for Glutathione S-Transferase (GSTA2) using HepaRG (AID 2283497)
Method in brief: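 Differentiated human HepaRG cells were exposed in duplicate for 48 h in serum-free induction medium, 8 points from 100 uM top in half-log steps, 0.5% DMSO. GSTA2 mRNA was measured by TaqMan qRT-PCR, normalized to ACTB, GAPDH and POLR2A; bidirectional fit versus DMSO.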

[11] = read-out: Glutamate-cysteine ligase catalytic (GCLC), GCLC (gene 2729); test: LTEA_HepaRG_GCLC: Life Technologies and Expression Analysis (LTEA) Assay for Glutamate-cysteine ligase catalytic (GCLC) using HepaRG (AID 2283498)
Method in brief: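 Differentiated HepaRG cells exposed 48 h in serum-free induction medium, eight-point half-log series topping at 100 uM in 0.5% DMSO, duplicates. GCLC mRNA by qRT-PCR normalized to ACTB, GAPDH and POLR2A, fitted bidirectionally versus DMSO.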

[12] = read-out: growth arrest and DNA damage 45 (GADD45G), GADD45G (gene 10912); test: LTEA_HepaRG_GADD45G: Life Technologies and Expression Analysis (LTEA) Assay for growth arrest and DNA damage 45 (GADD45G) using HepaRG (AID 2283499)
Method in brief: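 Gain or loss of GADD45G mRNA, quantified by TaqMan qRT-PCR against three housekeeping genes, is fitted in both directions relative to 0.5% DMSO. Human HepaRG cultures receive test chemical for 48 h at up to 100 uM.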

[13] = read-out: Glutamate-cysteine ligase regulatory (GCLM), GCLM (gene 2730); test: LTEA_HepaRG_GCLM: Life Technologies and Expression Analysis (LTEA) Assay for Glutamate-cysteine ligase regulatory (GCLM) using HepaRG (AID 2283500)
Method in brief: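 Differentiated human HepaRG cells exposed 48 h in serum-free induction medium to 8-point half-log concentrations (top 100 uM, 0.5% DMSO), in duplicate. GCLM mRNA quantified by qRT-PCR, normalized to ACTB, GAPDH, POLR2A; bidirectional fitting versus DMSO.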

[14] = read-out: Glutathione S-transferase M3 (GSTM3), GSTM3 (gene 2947); test: LTEA_HepaRG_GSTM3: Life Technologies and Expression Analysis (LTEA) Assay for Glutathione S-transferase M3 (GSTM3) using HepaRG (AID 2283501)
Method in brief: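 HepaRG, plated 48 h, then serum-free induction medium; test chemical 48 h, duplicate; 100 uM top, half-log x8, 0.5% DMSO. Read-out: GSTM3 mRNA (TaqMan qRT-PCR, Fluidigm array). Bidirectional fit vs DMSO.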

[15] = read-out: Heat shock 70 kDa protein 1 (HSPA1A), gene 3303; test: LTEA_HepaRG_HSPA1A: Life Technologies and Expression Analysis (LTEA) Assay for Heat shock 70 kDa protein 1 (HSPA1A) using HepaRG (AID 2283502)
Method in brief: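 Differentiated human HepaRG cells in serum-free induction medium were exposed in duplicate for 48 h to eight concentrations (top 100 uM, half-log steps, 0.5% DMSO). HSPA1A mRNA was quantified by qRT-PCR, normalized to ACTB, GAPDH and POLR2A, and fitted bidirectionally against DMSO.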

[16] = read-out: Hypoxia-inducible factor 1-alpha (Homo sapiens) (UniProt Q16665); test: LTEA_HepaRG_HIF1A: Life Technologies and Expression Analysis (LTEA) Assay for Hypoxia-inducible factor 1 (HIF1A) Trancription factor using HepaRG (AID 2283503)
Method in brief: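 HepaRG, 48 h exposure, 8-pt half-log series from 100 uM, 0.5% DMSO vehicle, duplicates. Readout: HIF1A transcript by qRT-PCR (Fluidigm array), housekeeping-normalised. Bidirectional curve fit vs DMSO baseline.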

[17] = read-out: 3-Hydroxy-3-Methylglutaryl-CoA Synthase 2 (HMGCS2), HMGCS2 (gene 3158); test: LTEA_HepaRG_HMGCS2: Life Technologies and Expression Analysis (LTEA) Assay for 3-Hydroxy-3-Methylglutaryl-CoA Synthase 2 (HMGCS2) using HepaRG (AID 2283504)
Method in brief: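 HepaRG, plated 48 h then switched to serum-free induction media; cmpd 8-pt, max 100 uM, 1/2-log, 0.5% DMSO, n=2, 48 h. HMGCS2 mRNA by Fluidigm TaqMan qRT-PCR, ACTB/GAPDH/POLR2A norm; bidirectional fit vs DMSO.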

HGF (gene 3082) = test: LTEA_HepaRG_HGF: Life Technologies and Expression Analysis (LTEA) Assay for Hepatocyte Growth Facto (HGF) using HepaRG (AID 2283505)
Method in brief: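 Read-out is HGF transcript level by qRT-PCR, normalized to three housekeeping genes, fitted bidirectionally against 0.5% DMSO vehicle. Human HepaRG cells received test chemicals for 48 h at up to 100 uM.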

Measured: AC50

Sequence of Cytochrome P450 3A4 (Homo sapiens) (P08684 whole entry, looked up): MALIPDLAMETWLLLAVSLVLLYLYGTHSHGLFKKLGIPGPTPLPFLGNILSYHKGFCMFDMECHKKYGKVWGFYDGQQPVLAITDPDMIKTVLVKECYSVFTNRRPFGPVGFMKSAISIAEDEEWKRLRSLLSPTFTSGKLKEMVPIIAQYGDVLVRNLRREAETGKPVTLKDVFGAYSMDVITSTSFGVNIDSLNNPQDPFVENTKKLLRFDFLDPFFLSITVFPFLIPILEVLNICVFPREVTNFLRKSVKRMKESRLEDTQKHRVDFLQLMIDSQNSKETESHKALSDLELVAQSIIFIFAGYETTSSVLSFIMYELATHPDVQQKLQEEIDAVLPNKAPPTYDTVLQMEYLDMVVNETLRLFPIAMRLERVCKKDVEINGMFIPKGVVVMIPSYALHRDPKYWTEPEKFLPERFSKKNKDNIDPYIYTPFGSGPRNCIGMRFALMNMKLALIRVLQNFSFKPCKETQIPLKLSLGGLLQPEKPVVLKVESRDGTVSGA
Sequence of Cytochrome P450 3A7 (Homo sapiens) (P24462 whole entry, looked up): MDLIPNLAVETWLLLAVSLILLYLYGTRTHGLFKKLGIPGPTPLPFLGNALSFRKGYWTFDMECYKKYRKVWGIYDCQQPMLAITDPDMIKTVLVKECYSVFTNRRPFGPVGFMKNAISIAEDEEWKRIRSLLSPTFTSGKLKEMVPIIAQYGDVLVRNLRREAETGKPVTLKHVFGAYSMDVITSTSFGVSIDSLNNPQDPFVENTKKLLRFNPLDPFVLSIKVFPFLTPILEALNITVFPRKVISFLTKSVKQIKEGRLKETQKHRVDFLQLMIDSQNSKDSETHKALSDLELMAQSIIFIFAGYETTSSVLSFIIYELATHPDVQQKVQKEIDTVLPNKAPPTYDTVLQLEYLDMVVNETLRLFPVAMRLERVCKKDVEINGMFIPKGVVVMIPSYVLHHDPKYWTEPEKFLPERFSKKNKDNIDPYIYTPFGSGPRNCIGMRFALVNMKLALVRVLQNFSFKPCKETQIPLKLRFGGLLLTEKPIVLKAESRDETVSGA
Sequence of Hypoxia-inducible factor 1-alpha (Homo sapiens) (Q16665 whole entry, looked up): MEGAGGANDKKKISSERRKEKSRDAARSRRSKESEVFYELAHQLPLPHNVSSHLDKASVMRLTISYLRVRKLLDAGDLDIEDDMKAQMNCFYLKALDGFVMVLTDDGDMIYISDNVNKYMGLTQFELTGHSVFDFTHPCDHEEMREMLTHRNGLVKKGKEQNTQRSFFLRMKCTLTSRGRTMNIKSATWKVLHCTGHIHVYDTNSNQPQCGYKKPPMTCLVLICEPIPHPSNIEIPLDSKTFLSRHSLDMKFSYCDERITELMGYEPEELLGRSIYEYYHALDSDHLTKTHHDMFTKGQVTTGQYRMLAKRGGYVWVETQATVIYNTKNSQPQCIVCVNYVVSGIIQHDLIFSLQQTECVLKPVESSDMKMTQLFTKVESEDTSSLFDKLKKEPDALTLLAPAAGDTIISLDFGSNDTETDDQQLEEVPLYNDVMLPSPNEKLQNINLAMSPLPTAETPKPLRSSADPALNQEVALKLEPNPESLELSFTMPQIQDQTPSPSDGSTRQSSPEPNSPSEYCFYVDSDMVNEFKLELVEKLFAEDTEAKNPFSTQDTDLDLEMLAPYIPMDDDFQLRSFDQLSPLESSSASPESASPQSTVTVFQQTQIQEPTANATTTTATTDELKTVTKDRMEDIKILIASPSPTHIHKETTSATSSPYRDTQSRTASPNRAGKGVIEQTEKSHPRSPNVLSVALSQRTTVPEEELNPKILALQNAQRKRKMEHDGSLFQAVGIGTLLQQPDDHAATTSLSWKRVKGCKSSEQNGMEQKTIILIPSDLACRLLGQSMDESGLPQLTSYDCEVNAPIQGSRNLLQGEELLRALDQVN

O=C1CCCO1
active: CYP4A11 (gene 1579) 0.0449 µM | CYP3A5 (gene 1577) 9.92 µM | [10] 50 µM | [11] 9.92 µM | [17] 50 µM
inactive: all other assays above

C1=Cc2cccc3cccc1c23
inactive: all assays above

Clc1ccccc1Cl
inactive: all assays above

CCC(C)c1ccc(O)cc1 (stereo not given)
active: [11] 0.397 µM
inactive: all other assays above

Cn1cc(-c2ccccc2)c(=O)c(-c2cccc(C(F)(F)F)c2)c1
active: [1] 2.92 µM | [2] 89.8 µM | [6] 1.52 µM | [12] 50 µM | [15] 16.3 µM
inactive: all other assays above

CC(C)(OOC(C)(C)c1ccccc1)c1ccccc1
active: [1] 23.9 µM | [6] 40.4 µM
inactive: all other assays above

Cc1ccc(N)c(N)c1
active: [6] 35.9 µM | [7] 74.8 µM | [10] 28.9 µM
inactive: all other assays above
